Compound activity: PubChem BioAssay, National Center for Advancing Translational Sciences (NCATS)
An excerpt weighted towards active compounds, which were near 14% of everything screened.
Shiga toxin inh: A qHTS for Small Molecule Inhibitors of Shiga Toxin. Vero cells, Shiga toxin protein synthesis inhibition reporter. inhibition, % at 38.7 µM. hit rate 9.2% among 290,000. AID 2315, 2010; in the data active = inhibition mostly above about 28%, no sharp cut-off; inactive = mostly below about 43%; note: 0% is about no effect
LmPK inhibitor: qHTS Assay for Inhibitors of Leishmania Mexicana Pyruvate Kinase (LmPK); Q27686; purified LmPK, Kinase-Glo ATP luminescence, 1 h; Potency, µM (highest dose often 57.5 µM), for inactives: at the top dose activity change, negative = inhibition, usual class: inhibitors; hit rate 0.37% among 290,000; AID 1721, 2009; note: potency is the fitted concentration of half-maximal effect; % is set by controls: 0 for no effect and ±100 for the full control effect
Target sequence (Q27686 whole entry, looked up): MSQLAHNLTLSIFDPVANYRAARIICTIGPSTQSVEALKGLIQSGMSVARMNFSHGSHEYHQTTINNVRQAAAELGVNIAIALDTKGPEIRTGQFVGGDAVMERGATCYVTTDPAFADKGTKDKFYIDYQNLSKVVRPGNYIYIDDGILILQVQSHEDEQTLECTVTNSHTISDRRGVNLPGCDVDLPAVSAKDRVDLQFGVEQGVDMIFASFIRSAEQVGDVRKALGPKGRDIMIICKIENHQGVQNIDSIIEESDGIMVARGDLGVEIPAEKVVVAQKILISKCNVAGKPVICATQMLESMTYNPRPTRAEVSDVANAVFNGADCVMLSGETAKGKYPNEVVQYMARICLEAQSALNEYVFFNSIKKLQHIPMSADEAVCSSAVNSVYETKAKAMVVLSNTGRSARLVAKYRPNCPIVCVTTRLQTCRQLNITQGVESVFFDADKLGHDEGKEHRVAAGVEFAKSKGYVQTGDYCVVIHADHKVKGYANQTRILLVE
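0.1 nM LmPK, 0.5 mM PEP, 0.1 mM ADP; 50 mM imidazole pH 7.2, 7 mM MgCl2, 50 mM KCl; 1 h RT. Kinase-Glo luminescence readout, normalized to no-enzyme (full inhibition) and uninhibited wells.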
Giardia FBPA inh: qHTS Assay for Inhibitors of Fructose-1,6-bisphosphate Aldolase from Giardia Lamblia; A8B2U2; purified Giardia FBPA; Potency, µM (series often up to 59.6 µM), without a hit: at the top dose activity, negative = inhibition, actives largely listed as inhibitors; hit rate 0.71% among 290,000; note: potency is the fitted concentration of half-maximal effect; % is set by controls: 0 for no effect and ±100 for the full control effect; nearly all actives have a fitted effect of over 55% in size
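40 nM FBPA preincubated 10 min at RT with compound (up to 57.5 uM final), then substrate plus GAPDH/TPI/NAD/arsenate coupling and diaphorase/resazurin added. Fluorescence read after 20 min at RT, 525/598 nm.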
CHX counter: Cycloheximide Counterscreen for Small Molecule Inhibitors of Shiga Toxin. cell reporter, cycloheximide protein synthesis inhibition counterscreen. max response, %. hit rate 12% among 300,000. AID 2314, 2010; in the data active = max response mostly above about 13%, no sharp cut-off; inactive = mostly below about 14%; note: read at 38.3 µM for the half of the compounds with a filed dose; 0% is about no effect
NS1 function inh: qHTS Assay for Inhibitors of Influenza NS1 Protein Function; AID 2326, 2010; hit rate 0.4% among 270,000; Potency, µM (highest dose often 46.1 µM), inactives show at the highest dose activity, positive = more growth; calls by dose curve; note: potency is the fitted concentration of half-maximal effect; actives are rising curves; nearly all actives have a fitted effect of over 50% in size
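A cell-based growth assay was used: compounds that relieve NS1-induced slow growth of budding yeast raise OD600. Assay medium was yeast nitrogen base with ammonium sulphate and -URA supplement, pH 6.0, with 2% galactose.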
* = called active by the depositor; ? = inconclusive; nt = no result shown; + = active, no number; [ ] = another dose, or the depositor's remark. Unless noted, calls come from the whole dose curve; as a rule, active = well fitted curve in the direction sought with a large enough effect; inconclusive = small, poorly fitted or top-dose-only effect, or another doubt; inactive = no such curve, though single readings can be large; an effect the other way counts as inactive or inconclusive.

SMILES | Shiga toxin inh | LmPK inhibitor | Giardia FBPA inh | CHX counter | NS1 function inh
COc1ccc(CC(=O)N2CCCc3ccccc32)cc1 | 99* | 1% | 7% | 54* | -16%
Oc1ccc(/C=N/NP(=S)(c2ccccc2)c2ccccc2)cc1O | 24 | -1% | ? | 9 | 15%
N#CC1=C2SCN(c3ccccc3)CN2C(=O)CC1c1ccccc1Cl (stereo unspecified) | 23 | 2% | ? | 9 | -26%
CC(CC(=O)N1CCN(c2ccccc2)CC1)S(=O)(=O)c1ccc2c(c1)NC(=O)CO2 (stereo unspecified) | -6 | 1% | nt | 2 | 2%
Cc1cccc(OCC(=O)N2CCCc3ccccc32)c1 | 2 | -2% | 5% | 5 | -5%
COC(=O)CN1CCC(=O)c2ccccc2S1(=O)=O | -8 | nt | 3% | 5 | nt
Cc1ccc(-n2cc(CCCCCCCCC(=O)O)nn2)cc1 | -1 | -1% | 2% | 1 | -14%
O=C(CSc1nnc(NC(=O)c2ccccc2)s1)NC1CCCC1 | 43 | -17% | -4% | 17* | 32%
Oc1ccc(/C=N/NP(=S)(c2ccccc2)c2ccccc2)c(O)c1O | 18 | 17% | ? | 13 | 1%
CN(C)S(=O)(=O)c1cccc(NC(=O)COC(=O)/C=C/c2ccc3c(c2)OCO3)c1 | 71 | -8% | 2% | 16* | 9%
Cn1c(N)c(S(=O)(=O)N2CCN(c3cccc(Cl)c3)CC2)c(=O)n(C)c1=O | -9 | -2% | 16% | -2 | -1%
Cc1ccc(/C=C2\SC(=S)N(C3CCS(=O)(=O)C3)C2=O)o1 (stereo unspecified) | -25 | -1% | ? | 0 | 9%
Oc1cc2c(cc1O)[C@H]1c3ccccc3CN[C@@H]1CC2 | -13 | 4.5µM* | -22% | -3 | nt
Cc1ccc2oc(-c3ccco3)cc(=O)c2c1 | 71* | -9% | -1% | 39* | -52%
CC(C)(C)c1ccc(C(=O)Nc2ccc(S(N)(=O)=O)cc2)cc1 | 14 | 2% | -10% | 7 | -4%
CSc1ccccc1OCc1cc(C(=O)NCc2csc(C(C)C)n2)no1 | 15 | -3% | nt | 17* | -4%
CCCc1nnc(NC(=O)c2cccc(OC)c2)s1 | 73* | -4% | -29% | 62* | -122%
CN(C)S(=O)(=O)c1ccc(NC(=O)c2cc3ccccc3o2)cc1 | 130* | -2% | -18% | 20* | -11%
O=C(Nc1ccon1)Nc1ccc(F)cc1F | 52 | -2% | 13% | 10 | -3%
COc1ccc(CC(=O)N2CCCc3ccccc32)cc1OC | -14 | 2% | 0% | -3 | -4%
CC(c1ccc(Cl)cc1)n1c(-c2ccc3ccccc3n2)n[nH]c1=S (stereo unspecified) | -16 | 2% | 4% | -1 | -3%
COCc1nnc(NC(=O)c2cc3ccccc3o2)s1 | 58* | -14% | nt | 18* | -62%
CC1(CCc2ccccc2)NC(=S)N(c2ccccc2)N1 (stereo unspecified) | 42* | 4% | -28% | 40* | 14%
O=C(COC(=O)/C=C/c1ccc(F)cc1)Nc1cccc(S(=O)(=O)N2CCCC2)c1 | 5 | 4% | -4% | -5 | 5%
CC(C)(C)N/N=C1\CC(c2ccccc2)Oc2ccccc21 (stereo unspecified) | 15 | 2% | 13% | 10 | -25%
SMILES | Shiga toxin inh | LmPK inhibitor | Giardia FBPA inh | CHX counter | NS1 function inh
CCC/C=C(\CCC)C(NS(=O)(=O)c1cccc2cccnc12)c1ccc(-c2ccccc2)cc1 (stereo unspecified) | nt | nt | -2% | nt | nt
O=C(O)c1ccc(COc2ccc(CO)cc2Cl)cc1 | 72* | -15% | 26% | 29* | -1%
CC(C)(C)c1ccc(C(=O)Nc2ccc(C=C(C#N)C#N)cc2)cc1 | 154* | 0% | -7% | 72* | -15%
O=[N+]([O-])c1ccc(NCCOc2ccccc2Cl)nc1 | 44* | 1% | 6% | 29* | 8%
CCSC1=N/C(=C\c2ccccc2)C(=O)N1c1ccc(OC)cc1 | 12 | 5% | 6% | -5 | nt
O=C(C1CC(c2ccc(F)cc2)=NO1)N1CCCc2ccccc21 (stereo unspecified) | 17 | 6% | 0% | 0 | -8%
CCOc1ccc2nc(SCC(=O)NC(=O)NCc3ccco3)sc2c1 | 2 | 5% | -10% | 3 | -3%
COc1ccc(C2=Nn3c(nnc3-c3ccccc3C)SC2)cc1 | -4 | nt | 2% | -3 | nt
CN(C)S(=O)(=O)c1cc(NC(=O)c2cc(=O)c3ccccc3o2)ccc1Cl | 34* | 4% | -2% | 31* | 22%
O=S(=O)(c1ccccc1)N1CCC2(CCN(Cc3ccncc3)CC2)CC1 | nt | nt | -2% | nt | nt
CCN(CC)c1ccc(NC(=S)NC(=O)c2ccco2)cc1 | 61* | -1% | -15% | 38* | 0%
S=c1[nH]nc(-c2ccc3ccccc3n2)n1-c1ccccc1 | 14 | 28µM* | 6% | -4 | 14%
CCCC(=O)Nc1ccc(C(=O)N/N=C/c2cccnc2)cc1 | 16 | 1% | -2% | 2 | 3%
CC(C)(C)c1ccc(-c2nc(-c3ccncc3)no2)cc1 | 63* | 1% | -2% | 32* | -17%
COc1ccc(Cc2nc(-c3cccs3)no2)cc1 | 70* | 2% | 0% | 33* | -9%
CC(C)Oc1cccc(C(=O)C2CCCN(C(=O)CCc3cnn(C)c3)C2)c1 (stereo unspecified) | 66* | 7% | 13% | 52* | -7%
N#CC(C#N)=Cc1ccc(NC(=O)c2ccc(Br)cc2)cc1 | 75* | 0% | -24% | 47* | -45%
COC(=O)c1c(C)[nH]c(O)c1C=Nc1ccc(C#N)cc1 | 2 | 0% | 16µM* | 8 | -11%
CSCC[C@H](NC(=O)[C@H](Cc1ccc(OS(=O)(=O)O)cc1)NC(=O)[C@@H](N)CC(=O)O)C(=O)NCC(=O)N[C@@H](Cc1c[nH]c2ccccc12)C(=O)N[C@@H](CCSC)C(=O)N[C@@H](CC(=O)O)C(=O)N[C@@H](Cc1ccccc1)C(N)=O | -8 | nt | -6% | 8 | nt
CCn1c(CNC(=O)c2ccccc2Br)nnc1SCC(=O)NC1=NCCS1 | -8 | -3% | nt | -1 | 2%
Cc1ccc(-n2ncc3c(NCc4ccco4)ncnc32)c(C)c1 | 15 | 2% | -13% | 16* | -21%
N#CCCN(C(=O)c1cc2c(s1)-c1ccccc1S(=O)(=O)C2)c1ccccc1 | -3 | -5% | nt | -12 | 7%
CN(CCC#N)C(=O)c1cc2c(s1)-c1ccccc1SC2 | 81* | 2% | -6% | 52* | -2%
Fc1ccccc1-n1c(-c2ccc3ccccc3n2)n[nH]c1=S | 19 | -12% | -23% | 15 | 4%
O=C(CCn1c(=O)oc2ccccc21)Nc1cccc(Br)c1 | 2 | 11% | -9% | -2 | -7%
COc1cc(C(=O)N/N=C/C2CC=CCC2)cc(OC)c1OC (stereo unspecified) | -1 | 1% | -4% | 3 | 5%
Cc1cccc(N/N=C/c2ccc(C)s2)c1 | 80* | 2% | -2% | 40* | -6%
COc1ccc(Nc2ccc([N+](=O)[O-])cn2)cc1 | 38* | -1% | -3% | 37* | -23%
Cc1cccc(C)c1OCC(=O)Nc1nnc(C2CCCO2)s1 (stereo unspecified) | -4 | -1% | -1% | -9 | -2%
COc1ccc(C)cc1N(CC(=O)NCCSCc1ccco1)S(=O)(=O)c1ccc(C)cc1 | 2 | -5% | 1% | -4 | -1%
